Measurements from ChEMBL document CHEMBL3988442, “University of Dundee, Small-Polar-MMV Screening Library” (2021).
For some of these results: Potency and affinity values are given separately.

How the values were obtained:
Set-up in all cases: scale not given: direction of the effect not stated beside the values
[1] = molecular target: Protein translocase subunit SecA (Escherichia coli (strain K12)) (UniProt P10408); assay: Assay to Identify E. coli SecA ATPase Inhibitors; type: functional; conditions: 30 µM
Sequence of Protein translocase subunit SecA (Escherichia coli (strain K12)) (P10408 whole entry): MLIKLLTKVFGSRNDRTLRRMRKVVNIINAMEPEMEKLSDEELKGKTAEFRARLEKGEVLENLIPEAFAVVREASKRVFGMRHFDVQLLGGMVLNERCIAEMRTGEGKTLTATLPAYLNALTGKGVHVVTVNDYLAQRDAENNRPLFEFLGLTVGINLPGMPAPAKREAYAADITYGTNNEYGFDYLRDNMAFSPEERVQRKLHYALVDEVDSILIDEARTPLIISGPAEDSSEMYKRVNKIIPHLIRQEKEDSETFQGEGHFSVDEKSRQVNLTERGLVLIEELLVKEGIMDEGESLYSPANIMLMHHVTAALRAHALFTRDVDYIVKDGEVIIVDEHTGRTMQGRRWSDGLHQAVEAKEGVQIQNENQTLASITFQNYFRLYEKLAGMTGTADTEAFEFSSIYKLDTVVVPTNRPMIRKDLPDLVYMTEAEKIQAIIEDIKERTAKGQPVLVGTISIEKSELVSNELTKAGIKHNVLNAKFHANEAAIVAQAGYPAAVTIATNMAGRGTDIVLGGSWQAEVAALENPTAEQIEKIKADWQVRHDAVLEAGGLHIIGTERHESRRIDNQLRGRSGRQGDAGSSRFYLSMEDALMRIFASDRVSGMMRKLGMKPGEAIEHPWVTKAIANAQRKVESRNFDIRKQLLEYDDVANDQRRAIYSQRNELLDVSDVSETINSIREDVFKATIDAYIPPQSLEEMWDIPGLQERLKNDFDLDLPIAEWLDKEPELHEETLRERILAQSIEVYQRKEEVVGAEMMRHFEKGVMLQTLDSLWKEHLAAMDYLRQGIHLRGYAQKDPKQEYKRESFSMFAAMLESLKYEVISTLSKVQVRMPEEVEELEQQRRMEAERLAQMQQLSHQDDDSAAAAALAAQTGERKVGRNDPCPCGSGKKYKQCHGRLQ

[2] = molecular target: T1, Ubiquitin-activating enzyme e1, putative (Leishmania donovani (strain BPK282A1)) (UniProt E9BSI1); assay: Leishmania donovani Ubiquitin Activating Enzyme (LdE1); type: functional; conditions: 30 µM
T1 sequence (whole entry): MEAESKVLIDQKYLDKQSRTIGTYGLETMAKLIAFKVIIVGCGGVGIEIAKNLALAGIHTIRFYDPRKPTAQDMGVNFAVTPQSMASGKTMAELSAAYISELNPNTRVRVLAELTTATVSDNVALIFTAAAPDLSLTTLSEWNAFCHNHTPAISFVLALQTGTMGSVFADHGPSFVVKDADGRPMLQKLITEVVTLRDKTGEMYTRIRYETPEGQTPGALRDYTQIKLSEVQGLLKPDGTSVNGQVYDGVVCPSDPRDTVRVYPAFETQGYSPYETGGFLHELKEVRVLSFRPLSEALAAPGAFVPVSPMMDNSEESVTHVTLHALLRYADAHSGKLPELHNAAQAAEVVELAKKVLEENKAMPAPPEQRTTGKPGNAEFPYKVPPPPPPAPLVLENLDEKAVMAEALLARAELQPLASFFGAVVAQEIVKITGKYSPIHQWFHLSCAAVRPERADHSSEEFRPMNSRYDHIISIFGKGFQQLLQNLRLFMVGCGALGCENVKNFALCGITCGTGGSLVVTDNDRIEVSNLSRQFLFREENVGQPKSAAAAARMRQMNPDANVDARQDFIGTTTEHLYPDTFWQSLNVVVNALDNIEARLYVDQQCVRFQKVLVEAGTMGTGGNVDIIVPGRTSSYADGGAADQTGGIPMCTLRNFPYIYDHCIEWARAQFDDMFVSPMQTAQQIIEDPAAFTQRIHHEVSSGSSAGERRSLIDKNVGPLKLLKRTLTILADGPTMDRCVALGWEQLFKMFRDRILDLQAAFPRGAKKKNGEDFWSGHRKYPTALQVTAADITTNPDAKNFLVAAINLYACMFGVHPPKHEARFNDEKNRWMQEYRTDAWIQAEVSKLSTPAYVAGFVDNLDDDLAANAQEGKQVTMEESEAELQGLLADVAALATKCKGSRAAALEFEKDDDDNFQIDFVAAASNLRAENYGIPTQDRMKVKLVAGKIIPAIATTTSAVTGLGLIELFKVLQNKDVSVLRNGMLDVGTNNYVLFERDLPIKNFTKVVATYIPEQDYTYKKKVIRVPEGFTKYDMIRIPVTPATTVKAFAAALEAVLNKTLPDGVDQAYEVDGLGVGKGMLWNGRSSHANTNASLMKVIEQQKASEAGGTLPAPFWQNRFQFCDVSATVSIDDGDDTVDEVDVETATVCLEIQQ

[3] = molecular target: AMP-activated protein kinase, AMPK (Homo sapiens) (UniProt P54646+O43741+P54619+Q9UGJ0+Q9Y478+Q13131+Q9UGI9); assay: AMP-dependent Kinase enzyme assay. An in vitro enzyme assay that detects ADP turnover that is directly proportional to AMPK activity. This uses naive AMPK that is activated during the assay with MK-8722; type: functional; conditions: 30 µM
[4] = molecular target: Sialic acid-binding Ig-like lectin 9 (Homo sapiens) (UniProt Q9Y336); assay: Hs-Siglec9 ALPHAscreen SOP 20170721; conditions: 10 µM
Sequence of Sialic acid-binding Ig-like lectin 9 (Homo sapiens) (Q9Y336 whole entry): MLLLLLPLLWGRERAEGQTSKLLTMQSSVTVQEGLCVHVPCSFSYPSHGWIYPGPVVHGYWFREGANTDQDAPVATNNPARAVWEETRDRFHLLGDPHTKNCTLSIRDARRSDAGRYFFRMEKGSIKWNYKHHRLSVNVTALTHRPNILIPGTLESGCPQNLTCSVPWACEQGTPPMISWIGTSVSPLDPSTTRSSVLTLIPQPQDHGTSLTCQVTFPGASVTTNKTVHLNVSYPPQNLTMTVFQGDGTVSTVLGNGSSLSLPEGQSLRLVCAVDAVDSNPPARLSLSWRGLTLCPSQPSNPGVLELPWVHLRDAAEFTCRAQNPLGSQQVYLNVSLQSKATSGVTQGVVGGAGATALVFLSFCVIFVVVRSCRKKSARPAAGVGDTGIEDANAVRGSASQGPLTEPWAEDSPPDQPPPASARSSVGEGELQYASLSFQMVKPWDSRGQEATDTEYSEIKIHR

Trypanosoma cruzi = assay: Trypanosoma cruzi phosphomannomutase and mannose-1-phosphate guanylyltransferase assay; type: functional; conditions: 10 µM
[5] = molecular target: T2, Arginase-2, mitochondrial (Homo sapiens) (UniProt P78540); assay: in vitro enzyme assay to detect the production of urea directly proportional to the activity of Arginase II; type: functional; conditions: 33.3 µM; also: in the data most compounds retested in dose-response had high values
T2 sequence (whole entry): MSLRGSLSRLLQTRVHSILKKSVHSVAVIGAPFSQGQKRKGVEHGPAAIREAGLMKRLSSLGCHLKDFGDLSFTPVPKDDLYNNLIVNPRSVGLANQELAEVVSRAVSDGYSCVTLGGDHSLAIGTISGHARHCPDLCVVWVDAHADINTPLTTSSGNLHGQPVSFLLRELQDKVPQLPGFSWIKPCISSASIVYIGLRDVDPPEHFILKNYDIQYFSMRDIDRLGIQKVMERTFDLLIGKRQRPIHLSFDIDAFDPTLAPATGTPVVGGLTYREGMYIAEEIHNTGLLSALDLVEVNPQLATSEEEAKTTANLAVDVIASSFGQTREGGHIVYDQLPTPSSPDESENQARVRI

[6] = molecular target: T3, Proteasome subunit beta (Trypanosoma cruzi) (UniProt O96673); assay: Trypanosoma cruzi proteasome chymotrypsin-like activity (TcProtChymo) assay.; also: in the data most compounds retested in dose-response had high values; type: functional; conditions: 9.37 µM
T3 sequence (whole entry): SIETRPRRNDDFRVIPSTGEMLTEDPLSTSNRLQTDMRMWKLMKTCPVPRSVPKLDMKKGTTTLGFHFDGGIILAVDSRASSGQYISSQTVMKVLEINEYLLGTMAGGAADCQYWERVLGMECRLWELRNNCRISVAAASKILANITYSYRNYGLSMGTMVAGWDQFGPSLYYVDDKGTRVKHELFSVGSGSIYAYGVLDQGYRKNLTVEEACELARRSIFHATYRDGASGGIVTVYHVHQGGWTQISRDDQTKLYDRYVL

Homo sapiens = species: Homo sapiens; assay: To identify inhibition of the IFN signalling (Jak-Stat) pathway via expression of an eGFP reporter gene under the control of an IFN-stimulated response element (ISRE) containing MxA promoter.; type: functional; conditions: 30 µM
[7] = molecular target: T4, Tyrosyl-tRNA synthetase, putative (Trypanosoma cruzi (strain CL Brener)) (UniProt Q4DSP6); assay: Trypanosoma cruzi tyrosyl tRNA synthetase (TcYRS) _High Tyrosine SOP; type: functional; conditions: 30 µM; also: in the data most compounds retested in dose-response had high values
T4 sequence (whole entry): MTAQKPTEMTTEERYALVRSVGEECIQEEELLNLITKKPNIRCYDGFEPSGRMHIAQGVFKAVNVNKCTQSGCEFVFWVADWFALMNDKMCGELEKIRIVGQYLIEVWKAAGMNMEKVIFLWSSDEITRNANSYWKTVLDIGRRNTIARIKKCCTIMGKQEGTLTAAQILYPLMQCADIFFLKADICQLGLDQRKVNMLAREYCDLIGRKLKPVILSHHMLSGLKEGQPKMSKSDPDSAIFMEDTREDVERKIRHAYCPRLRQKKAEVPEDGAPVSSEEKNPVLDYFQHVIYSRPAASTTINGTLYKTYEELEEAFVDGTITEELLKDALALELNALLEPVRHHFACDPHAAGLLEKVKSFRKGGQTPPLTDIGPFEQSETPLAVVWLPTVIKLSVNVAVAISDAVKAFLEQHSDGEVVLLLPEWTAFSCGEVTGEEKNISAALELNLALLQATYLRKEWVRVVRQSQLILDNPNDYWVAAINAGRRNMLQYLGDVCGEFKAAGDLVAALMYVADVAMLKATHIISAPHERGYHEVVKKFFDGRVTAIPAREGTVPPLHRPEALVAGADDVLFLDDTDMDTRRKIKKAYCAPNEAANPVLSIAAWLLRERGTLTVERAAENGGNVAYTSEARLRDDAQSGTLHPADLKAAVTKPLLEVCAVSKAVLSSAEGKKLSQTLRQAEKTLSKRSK

[8] = molecular target: T4, Tyrosyl-tRNA synthetase, putative (Trypanosoma cruzi (strain CL Brener)); assay: Trypanosoma cruzi tyrosyl tRNA synthetase (TcYRS) SOP; type: functional; conditions: 30 µM
[9] = molecular target: Chromo domain-containing protein 1 (Saccharomyces cerevisiae (strain ATCC 204508 / S288c) (Baker's yeast)) (UniProt P32657); assay: ScCHD-1 Enzyme Inhibition Assay; type: functional; conditions: 30 µM; also: in the data most compounds retested in dose-response had high values
Sequence of Chromo domain-containing protein 1 (Saccharomyces cerevisiae (strain ATCC 204508 / S288c) (Baker's yeast)) (P32657 whole entry, the tested form may be a part): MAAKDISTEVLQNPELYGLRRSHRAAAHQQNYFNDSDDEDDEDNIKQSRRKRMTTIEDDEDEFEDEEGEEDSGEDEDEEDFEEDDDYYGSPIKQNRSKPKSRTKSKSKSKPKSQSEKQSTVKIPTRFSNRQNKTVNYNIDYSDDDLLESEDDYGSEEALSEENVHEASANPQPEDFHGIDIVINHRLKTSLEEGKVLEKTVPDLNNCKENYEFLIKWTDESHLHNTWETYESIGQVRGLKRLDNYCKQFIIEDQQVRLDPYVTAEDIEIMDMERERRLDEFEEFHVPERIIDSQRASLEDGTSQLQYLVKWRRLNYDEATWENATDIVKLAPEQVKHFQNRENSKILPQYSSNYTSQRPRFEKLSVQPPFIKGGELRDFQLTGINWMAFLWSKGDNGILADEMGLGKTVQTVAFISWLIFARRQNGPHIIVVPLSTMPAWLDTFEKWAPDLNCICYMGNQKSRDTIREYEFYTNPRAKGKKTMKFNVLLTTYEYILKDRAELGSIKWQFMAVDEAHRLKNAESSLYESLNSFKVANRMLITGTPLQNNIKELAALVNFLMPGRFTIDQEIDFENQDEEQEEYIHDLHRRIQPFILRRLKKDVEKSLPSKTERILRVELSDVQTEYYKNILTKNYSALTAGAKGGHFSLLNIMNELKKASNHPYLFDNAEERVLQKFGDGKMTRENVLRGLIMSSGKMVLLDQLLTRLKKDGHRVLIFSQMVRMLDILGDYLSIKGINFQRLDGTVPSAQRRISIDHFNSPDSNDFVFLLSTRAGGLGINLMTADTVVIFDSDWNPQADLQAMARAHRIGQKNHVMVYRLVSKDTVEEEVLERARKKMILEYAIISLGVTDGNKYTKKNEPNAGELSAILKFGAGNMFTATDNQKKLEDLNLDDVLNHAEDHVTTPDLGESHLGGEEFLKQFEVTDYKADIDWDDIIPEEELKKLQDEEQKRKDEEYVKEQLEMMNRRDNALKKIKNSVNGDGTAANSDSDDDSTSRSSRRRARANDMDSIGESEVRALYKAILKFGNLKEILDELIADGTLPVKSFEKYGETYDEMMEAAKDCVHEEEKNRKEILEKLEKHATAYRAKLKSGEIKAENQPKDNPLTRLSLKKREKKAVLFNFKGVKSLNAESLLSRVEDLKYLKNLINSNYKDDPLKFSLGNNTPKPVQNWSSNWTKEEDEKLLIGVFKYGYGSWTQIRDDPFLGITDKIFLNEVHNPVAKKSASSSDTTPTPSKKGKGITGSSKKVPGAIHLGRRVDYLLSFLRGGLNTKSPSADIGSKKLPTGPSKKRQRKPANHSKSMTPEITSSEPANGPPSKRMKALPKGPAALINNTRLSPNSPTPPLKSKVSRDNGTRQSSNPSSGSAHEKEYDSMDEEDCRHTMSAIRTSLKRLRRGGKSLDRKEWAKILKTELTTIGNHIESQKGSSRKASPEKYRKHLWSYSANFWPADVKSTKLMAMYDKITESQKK

`CCCN1C(=O)CC(N2CCN(c3ccc(F)cc3)CC2)C1=O` (stereo not drawn) showed a Percent Effect [1] of -0.321%, a Percent Effect [2] of 13.2% and a Percent Effect [3] of 5.3%. The Percent Effect [4] was -9.41%, the Percent Effect (Trypanosoma cruzi) was -3.99% and the Percent Effect [5] was -7.1%. It also gave a Percent Effect [6] of 11.6%, a Percent Effect (Homo sapiens) of 11.5% and a Percent Effect [7] of 0%. It also gave a Percent Effect [8] of 7.79% and a Percent Effect [9] of -5.52%.

Work on `Cc1nn(C)c(Cl)c1C1CCCN1C(=O)c1nccnc1N` (stereo not drawn) yielded a Percent Effect [1] of -2.73%, a Percent Effect [2] of 16.2% and a Percent Effect [3] of -10.8%. For the same molecule, the Percent Effect [4] was -6.66%, the Percent Effect (Trypanosoma cruzi) was -3.3% and the Percent Effect [5] was 0.802%. It also gave a Percent Effect [6] of 12.4%, a Percent Effect (Homo sapiens) of 1.8% and a Percent Effect [7] of 7.39%. The Percent Effect [8] was 18.5% and the Percent Effect [9] was -6.71%.

In the case of `CN1CC(=O)N(c2cccc(F)c2)CC12CCN(Cc1cccnc1)C2` (stereo not drawn), the Percent Effect [1] was 1.08%, the Percent Effect [2] was 7.79% and the Percent Effect [3] was 4.97%. It also gave a Percent Effect [4] of 4.25%, a Percent Effect (Trypanosoma cruzi) of -2.46% and a Percent Effect [5] of 12.3%. The Percent Effect [6] was 12.9%, the Percent Effect (Homo sapiens) was 7.53% and the Percent Effect [7] was 3.17%. The Percent Effect [8] was 11.5% and the Percent Effect [9] was -1.97%.

Work on `Cc1cnn(CC2CCCCN2Cc2nc(N)c3ccccc3n2)c1` (stereo not drawn) yielded a Percent Effect [1] of -5.11%, a Percent Effect [2] of 10.1% and a Percent Effect [3] of -4.6%. The Percent Effect [4] was 5.93%, the Percent Effect (Trypanosoma cruzi) was 8.78% and the Percent Effect [5] was 0%. For the same molecule, the Percent Effect [6] was 12.2%, the Percent Effect (Homo sapiens) was -0.892% and the Percent Effect [7] was 14.3%. It also gave a Percent Effect [8] of 21.5% and a Percent Effect [9] of -8.03%.

For `CC(CN1CCN(C)CC1)NC(=O)c1cc(Cl)c2c(c1)OCO2` (stereo not drawn), the Percent Effect [1] was -11.8%, the Percent Effect [2] was 1.39% and the Percent Effect [3] was 140%. The Percent Effect [4] was -0.639%, the Percent Effect (Trypanosoma cruzi) was 0.68% and the Percent Effect [5] was 1.77%. For the same molecule, the Percent Effect [6] was 8.42%, the Percent Effect (Homo sapiens) was -2.86% and the Percent Effect [7] was 6.32%. For the same molecule, the Percent Effect [8] was 10.3% and the Percent Effect [9] was -2.31%.

`COc1ccc(OCc2nc(C(=O)N3CC(O)C3)co2)cc1` gave a Percent Effect [1] of -5.91%, a Percent Effect [2] of 5.41% and a Percent Effect [3] of 4.37%. It also gave a Percent Effect [4] of 4.07%, a Percent Effect (Trypanosoma cruzi) of 1.74% and a Percent Effect [5] of 1.43%. The Percent Effect [6] was 3.28%, the Percent Effect (Homo sapiens) was 2.54% and the Percent Effect [7] was 4.76%. For the same molecule, the Percent Effect [8] was 2.44% and the Percent Effect [9] was -0.668%.

Work on `Cc1cc(=O)[nH]c(CCNC(=O)C(c2ccc(F)cc2)N(C)C)n1` (stereo not drawn) yielded a Percent Effect [1] of 6.03%, a Percent Effect [2] of 11% and a Percent Effect [3] of -3.97%. It also gave a Percent Effect [4] of 1.73%, a Percent Effect (Trypanosoma cruzi) of -5.75% and a Percent Effect [5] of -14%. For the same molecule, the Percent Effect [6] was 13.3%, the Percent Effect (Homo sapiens) was 26.9% and the Percent Effect [7] was 10.4%. It also gave a Percent Effect [8] of 11.1% and a Percent Effect [9] of 0.214%.

Work on `Fc1ccc(CN2CCCC(c3nnc(-c4cnccn4)o3)C2)cc1F` (stereo not drawn) yielded a Percent Effect [1] of -9.81%, a Percent Effect [2] of 14.9% and a Percent Effect [3] of -1.12%. The Percent Effect [4] was 9.24%, the Percent Effect (Trypanosoma cruzi) was -0.198% and the Percent Effect [5] was -3.02%. For the same molecule, the Percent Effect [6] was 12%, the Percent Effect (Homo sapiens) was 1.34% and the Percent Effect [7] was 6.45%. The Percent Effect [8] was 14.3% and the Percent Effect [9] was -26.6%.
